Laboratory results taken from PubChem BioAssay AID602399 (Sanford-Burnham Center for Chemical Genomics, 2012).
Out of some 360,000 compounds screened, about 2,800 (0.78%) were called active. Rule as the data show it: active = inhibition above about 26%; inactive = the rest. The list comes from a sample in which actives are over-represented; it also holds similar structures and randomly drawn compounds.

Test system: Nicotinate-nucleotide adenylyltransferase NadD (Staphylococcus aureus N315)
Test: S. aureus NadD enzyme activity blockers – biochemical, colorimetric, uHTS, primary screen (AID 602399)
Settings: purified NadD enzyme, colorimetric absorbance read-out; at 20 µM; hits give high values

inhibition, inactive:
CCCN(CCC)c1ccc(C(O)c2nnc(-c3ccccc3)o2)cc1 (stereo not drawn) 3.67%, O=C(N/N=C/c1ccoc1)c1ccc(Cl)cc1Cl -0.584%, CCNc1nc(N)nc(Oc2ccc(OCC)nn2)n1 -1.59%, CN(CC(=O)NCc1ccc2c(c1)OCO2)CC(=O)Nc1ccc(F)c(F)c1F -3.42%, Cc1cc(N=Nc2ccc3ccccc3c2)ccc1O -20.6%, CC(=O)c1ccc(N2C(=NC(=O)C(C)C)SC3CS(=O)(=O)CC32)cc1 (stereo not drawn) -3.55%, CC(C)C[C@H]1CNC(=O)C(=O)N1C[C@H]1CCCN1C[C@H](Cc1ccc(O)cc1)N1C[C@H](CC(C)C)N(CC2CCCCCC2)C(=O)C1=O 23.7%, O=C(NCCCn1ccnc1)/C(=C\c1ccccc1F)NC(=O)c1ccccc1 -0.605%, O=C(CSc1ncn[nH]1)Nc1nc(-c2cccc([N+](=O)[O-])c2)cs1 -5.15%, CC(=O)Nc1cccc(C(=O)OCC(=O)c2ccc3c(c2)OCO3)c1 -7.21%, CSc1nc(-c2ccco2)nn1C(=O)c1ccccc1Cl -4.61%, CCCCCCCC1(C)NC(=O)N(CC(=O)Nc2cc(C)on2)C1=O (stereo not drawn) -7.34%, Cc1ccc(C(=O)N/C(=C/c2ccco2)C(=O)NCCc2c[nH]c3ccccc23)cc1C 2.77%, Cc1ccsc1/C=N/n1c(=S)[nH]nc(C)c1=O 1.04%, O=C1CSC(=S)N1/N=C/c1ccc(O)c([N+](=O)[O-])c1 5.51%, C=CCOc1cccc(C2C(C(=O)c3ccc(C)o3)=C(O)C(=O)N2c2nnc(C)s2)c1 (stereo not drawn) 12.2%, CC1(C)C(C=C(Cl)Cl)C1C(=O)NC(O)C(=O)c1ccccc1 (stereo not drawn) -1.25%, CC(C)(C)C(=O)CCN1C(=O)C2(OCCO2)c2ccccc21 -0.902%, CCOc1ccc(NC(=O)c2ccc(CSc3nnnn3C)cc2)cc1 -3.76%, Cc1noc(C)c1S(=O)(=O)N(C)C[C@H]1Oc2ccc(NC(=O)C3CC3)cc2C(=O)N([C@H](C)CO)C[C@@H]1C 4.79%, CC(OC(=O)c1ccccc1N1C(=O)C2C3CCC(C3)C2C1=O)C(=O)c1ccccc1 (stereo not drawn) -5.61%, COc1ccc(C(C#N)(CC(=O)O)c2cnccn2)cc1OC (stereo not drawn) -3.22%, O=C(OCc1cn(-c2ccc(Cl)c(Cl)c2)nn1)c1ccccc1Cl 0.666%, O=C(COc1ccc([N+](=O)[O-])cc1)Nc1cccc(C(=O)Nc2ccccc2C(=O)O)c1 -2.45%, COc1cc(-c2nnn(CC(=O)NCc3ccccc3)n2)cc(OC)c1OC 1.36%, Cc1c(CCC(=O)N[C@@H](CC(C)C)C(=O)O)c(=O)oc2c(C)c3oc4c(c3cc12)CCCC4 -0.714%, COCCNC(=O)/C(C#N)=C/c1cccc(OCc2ccccc2)c1 -8.65%, CCOc1ccc(CN2CCNC(=O)C2CC(=O)NCCCC2CCCC2)cc1 (stereo not drawn) 8.04%, CC(=O)N/C(=N/c1nc(C)cc(C)n1)Nc1ccc(F)cc1F -3.78%, CC(C)C[C@@H](CO)N1CCN(Cc2ccc(O)cc2)CCC1=O 4.79%, CC(C)(C)c1ccc(C(=O)N2CCC(C(=O)N3CCCCC3)CC2)cc1 -0.861%, CCOC(=O)N1CCC(NC(=O)CCc2cn(C)c3ccccc23)CC1 0.741%, COc1ccc2c(c1OC)C(=O)N(c1ncn[nH]1)C2 0.954%, Cc1nc(N2CCOCC2)c2c(C)c(C(=O)Nc3ccc(C(F)(F)F)cc3)sc2n1 -4.82%, O=c1[nH]c(CCl)nc2cc(-c3ccc(Cl)cc3)sc12 1.98%, Cc1ccc(C(=O)COC(=O)CCN2C(=O)C3C4CCC(C4)C3C2=O)cc1C (stereo not drawn) 4.2%, COc1ccc(C)cc1NC(=O)c1ccc(-c2ccc(C(C)=O)cc2)o1 -8.65%, COc1ccc2sc(-c3ccc(S(C)(=O)=O)cc3)c(C#Cc3cncn3C)c2c1 0.758%, C=CCc1cccc2cc(C(=O)N3CCN(C(=O)OCC)CC3)c(=O)oc12 -4.59%, CCOc1ccc(CCN2C(=O)C(=O)N([C@@H](CC(C)C)CN3CCC[C@H]3CN3C(=O)C(=O)NC[C@@H]3Cc3ccccc3)C[C@@H]2CC(C)C)cc1 28.4%, CNC(=S)NNC(=O)c1oc2nc(-c3ccccc3)cc(-c3ccco3)c2c1N 11.9%, Cc1ccc(Cl)cc1NC(=O)C1CCN(S(C)(=O)=O)CC1 -1.83%, N#C/C(C(=O)N1CCOCC1)=C1/SC(Cc2ccc(F)cc2)C(=O)N1c1ccccc1 (stereo not drawn) 5.64%, COc1cc(-c2nnc(Cn3cc(C(F)(F)F)ccc3=O)o2)cc(OC)c1OC -3.86%, O=C(COC(=O)c1cc(=O)[nH]c2ccccc12)NCc1cccc(Cl)c1 0%, Cc1ccc(NC(=O)N2CCC(c3nc4c(nnn4Cc4c(F)cccc4Cl)c(=O)[nH]3)CC2)cc1 22.9%, O=C1CC(c2cccc(Cl)c2)CC(O)=C1C=Nc1ccccc1 (stereo not drawn) -3.63%, O=C1NC[C@H](Cc2ccc(O)cc2)N(C[C@H]2CCCN2C[C@H](Cc2ccccc2)N2C[C@H](Cc3ccccc3)N(CCc3ccccc3)C(=O)C2=O)C1=O 24%, Cc1ccc(C(=O)NNC(=O)CSc2nnc3ccccn23)cc1 -1.33%, C=CC1=C(C(=O)O)N2C(=O)[C@@H](NC(=O)/C(=N\OCC(=O)O)c3csc(N)n3)[C@H]2SC1 15.8%, CCOC(=O)c1ccn(S(=O)(=O)c2ccc(C)cc2)c1-c1ccccc1 -0.973%, CCOC(=O)c1ccc(NC(=O)c2c(N)n(C)c(=O)[nH]c2=O)cc1 -3.34%, COc1ccc(C2CC(c3ccccc3)=NN2C(=O)CSc2nccc(=O)[nH]2)cc1 (stereo not drawn) 9.94%, CC(C)c1nnc(NC(=O)CCC(=O)N2CCN(c3cccc(Cl)c3)CC2)s1 1.72%, Cc1cccc(NC(=O)CN2CCN(C(=O)C3CCN(C(=O)/C=C/c4ccccc4)CC3)CC2)c1C 5.55%, CN(C)c1nc(=Nc2cccc(Cl)c2)ss1 3.08%, O=C(C[C@H]1C/C=C\C[C@@H](NC(=O)OCC2c3ccccc3-c3ccccc32)C(=O)O[C@@H](c2ccccc2)CNC1=O)N[C@H](CO)Cc1ccccc1 10.3%, Cc1ccc(S(=O)(=O)NCC(=O)N(CC(=O)NC(C)(C)C)Cc2cccs2)cc1 -3.65%, Cn1c(=O)[nH]c(=O)c2c1nc(CN1CCN(c3ccccc3F)CC1)n2CCc1ccccc1 0.696%, Cc1ccc(C(=O)N/C(=C\c2cn(C)c3ccccc23)C(=O)N2CCN(C)CC2)cc1 -3.04%, CC1=C(C)CC2C(=O)N(c3cccc4ccccc34)C(=O)C2C1 (stereo not drawn) -0.224%, NC(c1ccccc1)c1csc(NC(=O)Nc2cccc(C(F)(F)F)c2)n1 (stereo not drawn) 3.58%, C/C(=N\NC(=O)CSc1nc2ccccc2c(=O)n1-c1ccccc1C)c1cccs1 2.02%, Cc1cc(C(=O)CSc2nc(N)cc(=O)[nH]2)c(C)n1-c1cccc(F)c1 23.5%, CC1C(=O)N(Cc2cn(Cc3ccco3)nn2)CCS(=O)(=O)N1Cc1ccc(-c2cccc(CO)c2)cc1 (stereo not drawn) -3.23%, COc1cc(/C=C(\C#N)C(=O)Nc2ccc3ccccc3c2)c([N+](=O)[O-])cc1OC 5.18%, Cc1ccc(-n2c(=O)cc(N3CCN(Cc4ccccc4)CC3)[nH]c2=O)cc1 4.3%, Cc1nc(N)nc(Cl)c1CCC1OCCO1 -2.19%, Cc1c(Cl)c([N+](=O)[O-])nn1CCCC(=O)NC(C)c1ccccc1 (stereo not drawn) 1.25%, Cc1ccc(C(=O)N2CCCC(c3ccccc3)=N2)cc1 -4.43%, COc1ccc(S(=O)(=O)NCc2cccnc2)cc1NC(=O)c1ccc(C)cc1 -1.72%, Cc1c(C(=O)OC(C)C)sc(NC(=O)c2cccnc2)c1C#N 7.06%

inhibition, active:
COc1ccc(C(=O)Nc2cccc(/C=C(/CCC(=O)O)c3nc4ccccc4s3)c2)cc1 35.2%, COc1cccc(-c2nn(-c3ccccc3)cc2/C=C(\C#N)C(=O)NCCCn2ccnc2)c1 29.3%, C#Cc1cc(N2CCN(C(=O)c3ccoc3)CC2)n2nc(-c3cccc(Cl)c3)cc2n1 35.4%, COc1ccc(Cc2nnc(NC(=O)Cc3cccs3)s2)cc1 32.5%, S=c1[nH]nc(Nc2ccccc2)s1 31%, CCCn1c(C)cc(-c2csc(NC(=O)CCc3nc4ccccc4c(=O)[nH]3)n2)c1C 47.6%, COc1ccc(NC(=O)/C(C#N)=C\c2cc(OC)c(OCc3ccc(C(=O)O)cc3)cc2Br)cc1 30.5%, O=C(CSc1nc2ccccc2c(=O)[nH]1)Nc1nc(-c2ccc(Br)cc2)cs1 42.3%, COCCCn1c(=O)/c(=C/c2ccccc2OC(C)C)s/c1=C(\C#N)C(=O)Nc1ccc(C(=O)O)cc1 32%, O=C1N(Cc2ccc3c(c2)OCO3)c2ccccc2C1(O)c1c[nH]c2ccccc12 (stereo not drawn) 34.1%, O=C(CSc1nnc(-c2cccnc2)n1Cc1ccco1)c1ccc(Cl)c(Cl)c1 30.6%, O=C(NCC(=O)N1CCN(c2ccccc2O)CC1)c1ccc2ccccc2c1 31.5%, CCn1cc(C(=O)NCCCN2CCCCCC2)c(=O)c2cc(S(=O)(=O)N3CCc4ccccc4C3)ccc21 25.6%, C[C@H](CO)N1C[C@H](C)[C@H](CN(C)C(=O)Nc2ccc(C(F)(F)F)cc2)Oc2c(NC(=O)c3ccncc3)cccc2C1=O 34%, COc1ccc(NS(=O)(=O)c2ccc(NC(=S)NC(=O)/C=C/c3ccc(C)cc3)cc2)nn1 52.5%, Nc1nc2n(n1)C(c1ccco1)CC(c1ccc(Cl)c(Cl)c1)N2 (stereo not drawn) 47.1%
